# Compound activity from PubChem BioAssay.
# In the library only some 6.8% were active in any assay of this set; here they are far more common.
# C diff HTS: C. difficile growth inhibition | 86,000 compounds, 0.25% hits | growth activity, negative = inhibition, % at 16 µg/mL (by protocol) | Clostridium difficile clinical isolate growth, OD600, 24 h; active compounds read low;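 active means mean growth activity at or below -80% and every replicate also at or below -80%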;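 further: 0% = DMSO wells and -100% = levofloxacin 16 µg/mL wells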
# Tcruzi prolif: T. cruzi proliferation inhibition | 77,000 compounds, 5.9% hits | inhibition, % at 8.34 µM | T. cruzi beta-gal in NIH3T3, GalScreen luminescence, 90 h;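 active means mean inhibition above about 93%, with at least 55% of replicates each passing it, limit read from the data, passing the limit was not always enough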
# Pf Dd2 growth: P. falciparum Dd2 growth inhibition; SYBR Green, 72 h; active compounds read low; activity change, % at 10 µM; 94,000 compounds, 2.3% hits; in the data active means activity change below about -80%
# * = called active by the depositor; u = inconclusive; x = no result given; ! = a repeat was not active.
SMILES,C diff HTS,Tcruzi prolif,Pf Dd2 growth
COc1ccc(S(=O)(=O)N(C)C[C@H]2Oc3cc(C#CC4CCCC4)ccc3S(=O)(=O)N([C@H](C)CO)C[C@@H]2C)cc1,6,68,-56
C[C@@H]1CN([C@H](C)CO)C(=O)c2cc(C#CCc3ccccc3)cnc2O[C@H]1CN(C)C(=O)C1CCC1,2,67,-87*
Cc1noc(C)c1S(=O)(=O)Nc1ccc2c(c1)C(=O)N([C@@H](C)CO)C[C@H](C)[C@H](CN(C)Cc1ccc(Oc3ccccc3)cc1)O2,x,2,-2
Cc1noc(C)c1S(=O)(=O)Nc1ccc2c(c1)C(=O)N([C@H](C)CO)C[C@H](C)[C@H](CN(C)Cc1ccc(C(=O)Nc3ccccc3N)cc1)OCCCC[C@@H](C)O2,0,x,-86*
C[C@@H]1CCCCO[C@H](CN(C)S(=O)(=O)c2ccc(F)cc2)[C@H](C)CN([C@@H](C)CO)C(=O)c2cc(NC(=O)Nc3ccc(C(F)(F)F)cc3)ccc2O1,x,91,-86*
C[C@@H]1CN([C@H](C)CO)C(=O)c2cc(NS(=O)(=O)c3ccc(Cl)cc3)ccc2O[C@@H](C)CCCCO[C@H]1CN(C)C(=O)Nc1ccc(F)cc1,x,x,-49
COc1cccc(-c2ccc3c(c2)O[C@@H](CN(C)C(=O)C2CCOCC2)[C@@H](C)CN([C@@H](C)CO)S3(=O)=O)c1,-1,x,-31
C[C@@H]1CN([C@@H](C)CO)C(=O)c2c(c3ccccc3n2C)-c2ccccc2CO[C@H]1CN(C)Cc1cccc(C(=O)Nc2ccccc2N)c1,1,x,-89*
CCCNC(=O)N1[C@@H](CO)[C@@H](c2ccccc2)[C@@H]1CNC(=O)c1ccc(F)cc1,10,22,13
CCCN(C)C[C@H]1Oc2cc(C#CC3CCCC3)ccc2S(=O)(=O)N([C@H](C)CO)C[C@H]1C,6,75,-84*
CCNC(=O)C[C@@H]1CC[C@@H]2[C@H](COC[C@H](O)CN2C(=O)Nc2ccc(C(F)(F)F)cc2)O1,-97*!,18,-18
C[C@H](CO)N1C[C@H](C)[C@H](CN(C)Cc2ccc(Oc3ccccc3)cc2)Oc2ccc(NC(=O)Nc3ccc(C(F)(F)F)cc3)cc2C1=O,x,69,-88*
C[C@@H]1CN([C@H](C)CO)C(=O)c2cc(NC(=O)Cn3cnnn3)ccc2O[C@H]1CN(C)CC1CCCCC1,2,19,1
C[C@@H]1CN([C@@H](C)CO)C(=O)c2cc(N(C)C)ccc2O[C@@H](C)CCCCO[C@@H]1CN(C)C(=O)c1ccccc1,-2,0,x
Cc1noc(C)c1S(=O)(=O)N(C)C[C@@H]1OCCCC[C@@H](C)Oc2ccc(NC(=O)Nc3ccc(F)cc3)cc2C(=O)N([C@@H](C)CO)C[C@H]1C,-4,86,-31
COc1cccc(CN(C)C[C@@H]2OCc3ccccc3-c3c(n(C)c4ccccc34)C(=O)N([C@@H](C)CO)C[C@H]2C)c1,62,x,-69
COc1ccc2c3c(n(C)c2c1)[C@@H](CO)N(C(=O)C1CC1)CC31CCN(C(=O)Nc2cccc(F)c2)CC1,3,x,-91*
CC(=O)N(C)C[C@H]1Oc2cc(-c3cccc(C#N)c3)ccc2S(=O)(=O)N([C@@H](C)CO)C[C@@H]1C,-2,36,25
C[C@H](CO)N1C[C@H](C)[C@H](CN(C)C(=O)C2CC2)Oc2cc(C#CC3CC3)ccc2S1(=O)=O,1,72,-31
N#C[C@@H]1[C@H](c2ccc(C3=CCCCC3)cc2)[C@H](CO)N1C(=O)NC1CCCC1,37,x,-83*
COc1cccc(NC(=O)N[C@@H]2CC[C@H](CC(=O)N3CCN(C)CC3)O[C@H]2CO)c1,6,2,2
C[C@@H]1CN([C@H](C)CO)C(=O)c2cc(C#Cc3cccc(F)c3)cnc2O[C@@H]1CN(C)C(=O)C1CCCCC1,x,115,-88*
C[C@@H]1CCCCO[C@H](CN(C)C(=O)Nc2ccc(C(F)(F)F)cc2)[C@H](C)CN([C@H](C)CO)C(=O)c2cc(NC(=O)Nc3ccc(F)cc3)ccc2O1,5,117*,-81*
Cc1cc(C(=O)Nc2ccc3c(c2)C(=O)N(C)[C@H]2CC[C@H](CC(=O)NC4CCCC4)O[C@H]2CO3)no1,1,-11,-13
O=C(Nc1cc(F)ccc1F)N1CCCCN2[C@@H](CO)[C@@H](c3ccc(C4=CCCCC4)cc3)[C@@H]2C1,-95*,-27,-70
SMILES,C diff HTS,Tcruzi prolif,Pf Dd2 growth
CCCNC(=O)Nc1ccc2c(c1)OC[C@@H](C)N(CCC(F)(F)F)C[C@@H](C)[C@@H](OC)CN(C)C2=O,x,-185,-4
C[C@H](CO)N1C[C@H](C)[C@H](CN(C)Cc2ccc(-c3ccccc3)cc2)Oc2ccc(NC(=O)CCCCCC(=O)Nc3ccccc3N)cc2CC1=O,-5,36,-83*
C[C@H](CO)N1C[C@H](C)[C@@H](CN(C)C(=O)Nc2cccc(Cl)c2Cl)OCc2ccccc2-c2ccccc2C1=O,4,x,-84*
C[C@@H]1CN([C@H](C)CO)C(=O)c2cc(C3=CCCCC3)cnc2O[C@@H]1CN(C)Cc1ccncc1,-25,x,-5
C[C@@H]1CCCCO[C@H](CN(C)C(=O)CCCN(C)C)[C@H](C)CN([C@H](C)CO)C(=O)c2cc(NC(=O)Nc3cccc4ccccc34)ccc2O1,5,79,-86*
C[C@H](CO)N1C[C@H](C)[C@H](CN(C)C(=O)Nc2ccccc2)OCCCC[C@H](C)Oc2ccc(NC(=O)Nc3cccc4ccccc34)cc2C1=O,x,31,41
C[C@H]1CN([C@@H](C)CO)S(=O)(=O)c2ccc(C3=CCCCC3)cc2O[C@@H]1CN(C)S(C)(=O)=O,-9,-9,45
CCCC(=O)N1CCC2(CC1)CN(Cc1ccccc1F)[C@H](CO)c1c2c2ccc(OC)cc2n1C,2,x,u
Cc1cccc(S(=O)(=O)N2CCCCN3[C@H](CO)[C@@H](c4ccc(-c5ccccc5)cc4)[C@H]3C2)c1,51,58,-8
Cc1ccc(S(=O)(=O)N[C@H]2CC[C@@H](CC(=O)N3CCC(Cc4ccccc4)CC3)O[C@H]2CO)cc1,-8,60,-2
O=C(C[C@H]1C[C@H]2c3cc(NC(=O)CC4CC4)ccc3O[C@H]2[C@H](CO)O1)NCc1ccc(Cl)cc1,x,35,1
C[C@H](O)C#Cc1cnc2c(c1)C(=O)N([C@H](C)CO)C[C@@H](C)[C@@H](CN(C)C(=O)CC1CC1)O2,3,1,x
C/C=C/c1ccc([C@H]2[C@@H](CO)N(C(=O)CC)[C@@H]2CNCC2CCCCC2)cc1,-2,x,-85*
C[C@@H]1CCCCO[C@@H](CN(C)C(=O)Nc2ccc(F)cc2)[C@H](C)CN([C@H](C)CO)C(=O)c2cc(NC(=O)c3ccccc3)ccc2O1,-7,93,-32
C[C@H](CO)N1C[C@H](C)[C@@H](CN(C)Cc2ccc(-c3ccccc3)cc2)OCc2ccccc2-c2c(n(C)c3ccccc23)C1=O,34,x,-92*
CS(=O)(=O)N1[C@H](C#N)[C@@H](c2ccc(C#CC3CCCCC3)cc2)[C@H]1CO,-10,79,-5
COc1ccc(S(=O)(=O)N(C)C[C@H]2Oc3cc(C#CC4CCCC4)ccc3S(=O)(=O)N([C@@H](C)CO)C[C@H]2C)cc1,4,47,-75
